High-throughput results: PubChem BioAssay, National Center for Advancing Translational Sciences (NCATS)
G9a block: G9a (human) methyltransferase inhibition. Q96KQ7. G9a H3K9 monomethylation, AlphaScreen, 2 h. Potency, µM (titrated, usually from 102 µM), inactives show at the highest dose activity, negative = inhibition, actives largely listed as inhibitors. actives 8.8% (n = 350,000); note: % is set by controls: 0 for no effect and ±100 for the full control effect; nearly all actives have a fitted effect of over 75% in size
Target sequence (Q96KQ7 913-1193 limits assumed): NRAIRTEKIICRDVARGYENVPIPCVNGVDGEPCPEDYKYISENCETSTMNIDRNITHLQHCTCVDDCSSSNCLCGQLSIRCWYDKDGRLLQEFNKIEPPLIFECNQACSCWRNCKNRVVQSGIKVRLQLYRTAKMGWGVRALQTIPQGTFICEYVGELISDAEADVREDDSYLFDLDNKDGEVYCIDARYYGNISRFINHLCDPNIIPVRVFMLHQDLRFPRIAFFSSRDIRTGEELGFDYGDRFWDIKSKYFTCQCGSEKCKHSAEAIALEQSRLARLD
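Chemiluminescent proximity detection of H3K9 monomethylation, read after 10 min bead incubation in the dark. Reaction: 20 nM G9a, 500 nM biotin-H3K9 peptide, 20 uM SAM cofactor, 2 h, room temperature, following 15 min enzyme-compound preincubation.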
BAZ2B inh: inhibitors of human BAZ2B bromodomain; AlphaScreen BAZ2B-H3K14Ac peptide displacement; Potency, µM (doses to about 114 µM), for the others: at the top dose activity change, negative = inhibition, actives largely listed as inhibitors; actives 4.4% (n = 360,000); AID 504333; note: % is set by controls: 0 for no effect and ±100 for the full control effect; nearly all actives have a fitted effect of over 60% in size
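BAZ2B (50 nM) with biotin-H3(5-23)K14Ac peptide (50 nM) in PBS pH 7.4, 0.01% Tween-20, preformed 30 min, then compound 30 min at room temperature; top concentration 110uM. AlphaScreen streptavidin donor/nickel chelate acceptor beads (10 ug/mL final), 20 min dark, signal read.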
Sfp PPTase inh: inhibitors of Bacillus subtilis Sfp phosphopantetheinyl transferase; actives 3.5% (n = 310,000); Q9F4F7; Biochemical Sfp PPTase activity, qHTS; AID 1490; Potency, µM, inactives show largest response in the series, negative = inhibition, usual class: inhibitors;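 note: the enzyme is Sfp with the accession as filed and its product quenches rhodamine fluorescence; 0% = enzyme reaction without inhibitor and -100% = no enzyme wells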
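Fluorescence-quenching assay with 15 nM Sfp, 5 uM rhodamine-CoA and 12.5 uM BHQ-2-labelled ybbR peptide in pH 7.6 Hepes/MgCl2 buffer. Enzyme was pre-incubated with compound for 15 min at room temperature. Rate was taken from the 30-min fluorescence change (525/598 nm).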
HP1b binding inh: inhibitors of HP1-beta chromodomain binding to methylated histone tails; P83916; AlphaScreen HP1-beta / biotin-H3K9me3 peptide binding; Potency, µM (top dose mostly 114 µM), for inactives: top-dose activity change, negative = inhibition, actives largely listed as inhibitors; actives 0.56% (n = 390,000); note: nearly all actives have a fitted effect of over 70% in size
Target sequence (P83916 whole entry, looked up): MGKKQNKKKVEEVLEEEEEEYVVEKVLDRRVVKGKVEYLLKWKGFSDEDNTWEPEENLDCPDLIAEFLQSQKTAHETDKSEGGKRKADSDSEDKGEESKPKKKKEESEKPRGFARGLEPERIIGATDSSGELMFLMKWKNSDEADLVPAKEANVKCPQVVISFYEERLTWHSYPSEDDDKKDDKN
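HP1-beta protein (50 nM final) preincubated 30 min at room temperature with biotinylated H3(1-18)K9me3 peptide (50 nM) in PBS pH 7.4, 0.01% Tween-20, then compound added for 30 min. AlphaScreen streptavidin donor/nickel chelate acceptor beads (10 ug/mL final), 30 min dark, luminescence read.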
L3MBTL1 block: inhibitors of human L3MBTL1. Q9Y468. AlphaScreen L3MBTL1–H3K9me1 peptide binding. Potency, µM (highest dose often 57.1 µM), for the others: at the top dose activity, negative = inhibition, actives largely listed as inhibitors. actives 0.66% (n = 230,000); note: % is set by controls: 0 for no effect and ±100 for the full control effect; nearly all actives have a fitted effect of over 60% in size
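L3MBTL1 (50 nM) pre-complexed 30 min with biotinylated H3(1-15)K9me1 peptide (75 nM), then compounds added for 30 min at room temperature; AlphaScreen streptavidin donor/nickel chelate acceptor beads (10 ug/mL final) read after 30 min dark incubation.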
JMJD2A Tudor: JMJD2A Tudor domain (human) inhibition; O75164; AlphaScreen JMJD2A-Tudor / H3K4me3 peptide binding; Potency, µM (doses to about 114 µM), for the others: at the highest dose activity change, negative = inhibition, usual class: inhibitors; actives 4.4% (n = 390,000); note: % is set by controls: 0 for no effect and ±100 for the full control effect; nearly all actives have a fitted effect of over 50% in size
* = called active by the depositor; ! = not active in a repeat; [ ] = another dose, or the depositor's remark. Hits are enriched below; roughly 12% of the tested compounds scored in any of these assays. Calls come from the whole dose curve; as a rule, active = well fitted curve in the direction sought with a large enough effect; inconclusive = small, poorly fitted or top-dose-only effect, or another doubt; inactive = no such curve, though single readings can be large; an effect the other way counts as inactive or inconclusive. Potency is the fitted concentration of half-maximal effect.

Screening Cc1ccc(NC(=O)CN2C(=O)COc3ccc(S(=O)(=O)N4CCCCCC4)cc32)cc1C returned G9a block -4.1%[59 µM], BAZ2B inh -9.9%, HP1b binding inh 19.9% and JMJD2A Tudor -12.5%.
For Cc1cc(Br)c(S(=O)(=O)NCc2ccncc2)cc1C the results were G9a block inconclusive, BAZ2B inh -1.9%, Sfp PPTase inh 10.9%, HP1b binding inh 19.9% and JMJD2A Tudor -2.9%.
Screening O=C(NCc1nnc2c(C(F)(F)F)cc(Cl)cn12)c1cccs1 returned G9a block 11.7%, BAZ2B inh -6.1%, Sfp PPTase inh -5.3%, HP1b binding inh 38.6% and JMJD2A Tudor -11.8%.
For COC(=O)c1ccccc1S(=O)(=O)N(Cc1ccco1)Cc1cc2cc(OC)ccc2[nH]c1=O the results were G9a block inconclusive, BAZ2B inh -33.0%, Sfp PPTase inh 22.4µM*, HP1b binding inh 27.6% and JMJD2A Tudor -2.5%.
CCc1ccc(NS(=O)(=O)c2c(C(=O)N3CCOCC3)c(C)n(C)c2C)cc1 was read as G9a block 23.2%[59 µM], BAZ2B inh -13.8%, Sfp PPTase inh 18.0%, HP1b binding inh 4.9% and JMJD2A Tudor -22.9%.
Screening Cc1cc(C)c2nc(-c3ccccn3)cc(C(=O)Nc3ccc(S(=O)(=O)Nc4cc(C)on4)cc3)c2c1 returned G9a block -9.4%[0.501 µM], BAZ2B inh 50.1µM*, Sfp PPTase inh inconclusive, HP1b binding inh -7.6%, L3MBTL1 block -16.4% and JMJD2A Tudor 50.1µM*.
Screening COc1ccc(C)cc1-n1nnc(-c2nc(-c3ccccc3Cl)no2)c1N returned G9a block -11.1%[59 µM], BAZ2B inh -34.4%, HP1b binding inh 18.7% and JMJD2A Tudor -12.5%.
For CCS(=O)(=O)c1ccc(N)cc1 the results were G9a block 3.98µM*, BAZ2B inh 1.1%, Sfp PPTase inh -25.9%, HP1b binding inh 24.9% and JMJD2A Tudor -24.7%.
For CCOc1ccc(N2C(=O)CS/C2=C(\C(Cl)=C(Cl)Cl)[N+](=O)[O-])cc1 the results were G9a block 31.6µM*, BAZ2B inh 50.1µM*, Sfp PPTase inh 1.6%, HP1b binding inh -65.4% and JMJD2A Tudor 5.01µM*.
Screening COc1ccc(C(=O)N/C(=C\c2cn(S(=O)(=O)N(C)C)c3ccccc23)C(=O)NCCN2CCOCC2)cc1OC returned G9a block 24.5%, BAZ2B inh -15.5%, Sfp PPTase inh 16.1%, HP1b binding inh 19.2% and JMJD2A Tudor -14.9%.
CN(C)c1cc[n+](CC(=O)c2ccc(-c3ccccc3)cc2)cc1 was read as G9a block -42.8%, BAZ2B inh 3.7%, Sfp PPTase inh inconclusive, HP1b binding inh 33.8% and JMJD2A Tudor -29.9%.
Screening O=S1(=O)N=C(Oc2cccc(Cl)c2)c2ccccc21 returned JMJD2A Tudor -35.4%[162 µM].
For COc1ccc(N(CC(=O)NCc2ccc(C)cc2)S(=O)(=O)c2c(C)[nH]c(=O)[nH]c2=O)cc1 the results were G9a block -33.4%, BAZ2B inh -29.3%, Sfp PPTase inh 22.8%, HP1b binding inh 7.8%[57 µM] and JMJD2A Tudor -6.9%.
Screening CCOC(=O)/C(N=Nc1ccc2c(c1)OCO2)=C(\C)O returned G9a block inconclusive, BAZ2B inh inconclusive, Sfp PPTase inh -2.3%, HP1b binding inh -20.6% and JMJD2A Tudor 50.1µM*.
For C/C(Cc1ccccc1)=N\NC(=O)c1ccccn1 the results were BAZ2B inh -10.3%, Sfp PPTase inh 50.1µM*, HP1b binding inh 54.8% and JMJD2A Tudor -27.6%.
COc1ccccc1NCc1nnc2n1CCCCC2 was read as G9a block -25.5%[59 µM], BAZ2B inh 0.1%, HP1b binding inh 13.7% and JMJD2A Tudor -10.9%.
